# Measured values: the supplement of paper PMC4466140
# B1: unnamed (peptide)
# chain: PKRRAPPPVPKKPSS
# B2: unnamed (peptide)
# chain: RRSKSLPTTPGIRSG
# Assays:
# Assay in all cases: SPOT peptide array binding signal intensity (averaged, normalized) (arbitrary units (background-subtracted, floor 0; scale differs between SH3 domains)); higher = stronger binding of the SH3 domain to the peptide
# [1] = target: AgAbp1
# Outline: (§1)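 The binding signal is the normalized, background-subtracted spot intensity averaged over replicates; its arbitrary units differ between domains. It was obtained by incubating 10 μg/ml GST-fused SH3 domains from four yeast species overnight at 4°C in TBS-based blocking buffer on cellulose membranes with synthetic 15-mer peptides, cysteines replaced by serines, then detecting with anti-GST antibody, HRP anti-mouse secondary and luminol.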
# [2] = target: AgBbc1
# Outline: as §1
# [3] = target: AgBem1-D1
# Outline: as §1
# [4] = target: AgBzz1-D1
# Outline: as §1
# [5] = target: AgBzz1-D2
# Outline: as §1
# [6] = target: AgCyk3
# Outline: as §1
# [7] = target: AgFus1
# Outline: as §1
# [8] = target: AgHof1
# Outline: as §1
# [9] = target: AgHse1
# Outline: as §1
# [10] = target: AgLsb1
# Outline: as §1
# [11] = target: AgLsb4
# Outline: as §1
# [12] = target: AgMyo5
# Outline: as §1
# [13] = target: AgNbp2
# Outline: as §1
# [14] = target: AgRvs167
# Outline: as §1
# [15] = target: AgSho1
# Outline: as §1
# [16] = target: AgSla1-D1-D2
# Outline: as §1
# [17] = target: AgSla1-D3
# Outline: as §1
# [18] = target: CaAbp1-D1
# Outline: as §1
# [19] = target: CaAbp1-D2
# Outline: as §1
# [20] = target: CaBbc1
# Outline: as §1
# [21] = target: CaBem1-D1
# Outline: as §1
# [22] = target: CaBzz1-D1
# Outline: as §1
# [23] = target: CaBzz1-D2
# Outline: as §1
# [24] = target: CaCyk3
# Outline: as §1
# [25] = target: CaFus1
# Outline: as §1
# [26] = target: CaHof1
# Outline: as §1
# [27] = target: CaHse1
# Outline: as §1
# [28] = target: CaLsb1
# Outline: as §1
# [29] = target: CaLsb4
# Outline: as §1
# [30] = target: CaMyo5
# Outline: as §1
# [31] = target: CaNbp2
# Outline: as §1
# [32] = target: CaRvs167
# Outline: as §1
# [33] = target: CaRvs167-3
# Outline: as §1
# [34] = target: CaSho1
# Outline: as §1
# [35] = target: CaSla1-D1-D2
# Outline: as §1
# [36] = target: CaSla1-D3
# Outline: as §1
# [37] = target: ScAbp1
# Outline: as §1
# [38] = target: ScBbc1
# Outline: as §1
# [39] = target: ScBem1-D1
# Outline: as §1
# [40] = target: ScBzz1-D1
# Outline: as §1
# [41] = target: ScBzz1-D2
# Outline: as §1
# [42] = target: ScCyk3
# Outline: as §1
# [43] = target: ScFus1
# Outline: as §1
# [44] = target: ScHof1
# Outline: as §1
# [45] = target: ScHse1
# Outline: as §1
# [46] = target: ScLsb1
# Outline: as §1
# [47] = target: ScLsb2
# Outline: as §1
# [48] = target: ScLsb3
# Outline: as §1
# [49] = target: ScLsb4
# Outline: as §1
# [50] = target: ScMyo3
# Outline: as §1
# [51] = target: ScMyo5
# Outline: as §1
# [52] = target: ScNbp2
# Outline: as §1
# [53] = target: ScPex13
# Outline: as §1
# [54] = target: ScRvs167
# Outline: as §1
# [55] = target: ScSho1
# Outline: as §1
# [56] = target: ScSla1-D1-D2
# Outline: as §1
# [57] = target: ScSla1-D3
# Outline: as §1
# [58] = target: SpAbp1-D1
# Outline: as §1
# [59] = target: SpBbc1
# Outline: as §1
# [60] = target: SpBzz1-D1
# Outline: as §1
# [61] = target: SpBzz1-D2
# Outline: as §1
# [62] = target: SpCyk3
# Outline: as §1
# [63] = target: SpHof1
# Outline: as §1
# [64] = target: SpHof1-2
# Outline: as §1
# [65] = target: SpHof1-3
# Outline: as §1
# [66] = target: SpHse1
# Outline: as §1
# [67] = target: SpLsb1
# Outline: as §1
# [68] = target: SpLsb4
# Outline: as §1
# [69] = target: SpMyo1
# Outline: as §1
# [70] = target: SpNbp2
# Outline: as §1
# [71] = target: SpPex13
# Outline: as §1
# [72] = target: SpRvs167
# Outline: as §1
# [73] = target: SpSla1-D1-D2
# Outline: as §1
# [74] = target: SpSla1-D3
# Outline: as §1
binder,measurement,setting,value
B1,SPOT peptide array binding signal intensity,[1],5860
same,SPOT peptide array binding signal intensity,[2],1440
same,SPOT peptide array binding signal intensity,[3],221
same,SPOT peptide array binding signal intensity,[4],2030
same,SPOT peptide array binding signal intensity,[5],987
same,SPOT peptide array binding signal intensity,[6],1
same,SPOT peptide array binding signal intensity,[7],21.5
same,SPOT peptide array binding signal intensity,[8],530
same,SPOT peptide array binding signal intensity,[9],122
same,SPOT peptide array binding signal intensity,[10],784
same,SPOT peptide array binding signal intensity,[11],158
same,SPOT peptide array binding signal intensity,[12],73.5
same,SPOT peptide array binding signal intensity,[13],5620
same,SPOT peptide array binding signal intensity,[14],100
same,SPOT peptide array binding signal intensity,[15],479
same,SPOT peptide array binding signal intensity,[16],96
same,SPOT peptide array binding signal intensity,[17],856
same,SPOT peptide array binding signal intensity,[18],2910
same,SPOT peptide array binding signal intensity,[19],5120
same,SPOT peptide array binding signal intensity,[20],1940
same,SPOT peptide array binding signal intensity,[21],110
same,SPOT peptide array binding signal intensity,[22],6700
same,SPOT peptide array binding signal intensity,[23],5750
same,SPOT peptide array binding signal intensity,[24],142
same,SPOT peptide array binding signal intensity,[25],188
same,SPOT peptide array binding signal intensity,[26],0.5
same,SPOT peptide array binding signal intensity,[27],788
same,SPOT peptide array binding signal intensity,[28],0.5
same,SPOT peptide array binding signal intensity,[29],2470
same,SPOT peptide array binding signal intensity,[30],2
same,SPOT peptide array binding signal intensity,[31],3070
same,SPOT peptide array binding signal intensity,[32],104
same,SPOT peptide array binding signal intensity,[33],7.5
same,SPOT peptide array binding signal intensity,[34],93
same,SPOT peptide array binding signal intensity,[35],3270
same,SPOT peptide array binding signal intensity,[36],1040
same,SPOT peptide array binding signal intensity,[37],3020
same,SPOT peptide array binding signal intensity,[38],651
same,SPOT peptide array binding signal intensity,[39],40
same,SPOT peptide array binding signal intensity,[40],2560
same,SPOT peptide array binding signal intensity,[41],83.5
same,SPOT peptide array binding signal intensity,[42],6
same,SPOT peptide array binding signal intensity,[43],14
same,SPOT peptide array binding signal intensity,[44],≤ 0
same,SPOT peptide array binding signal intensity,[45],326
same,SPOT peptide array binding signal intensity,[46],488
same,SPOT peptide array binding signal intensity,[47],800
same,SPOT peptide array binding signal intensity,[48],4240
same,SPOT peptide array binding signal intensity,[49],78.5
same,SPOT peptide array binding signal intensity,[50],865
same,SPOT peptide array binding signal intensity,[51],436
same,SPOT peptide array binding signal intensity,[52],5110
same,SPOT peptide array binding signal intensity,[53],560
same,SPOT peptide array binding signal intensity,[54],1250
same,SPOT peptide array binding signal intensity,[55],1580
same,SPOT peptide array binding signal intensity,[56],3720
same,SPOT peptide array binding signal intensity,[57],1510
same,SPOT peptide array binding signal intensity,[58],1910
same,SPOT peptide array binding signal intensity,[59],144
same,SPOT peptide array binding signal intensity,[60],2040
same,SPOT peptide array binding signal intensity,[61],863
same,SPOT peptide array binding signal intensity,[62],2.5
same,SPOT peptide array binding signal intensity,[63],165
same,SPOT peptide array binding signal intensity,[64],21
same,SPOT peptide array binding signal intensity,[65],290
same,SPOT peptide array binding signal intensity,[66],143
same,SPOT peptide array binding signal intensity,[67],1820
same,SPOT peptide array binding signal intensity,[68],1020
same,SPOT peptide array binding signal intensity,[69],584
same,SPOT peptide array binding signal intensity,[70],38.5
same,SPOT peptide array binding signal intensity,[71],11
same,SPOT peptide array binding signal intensity,[72],803
same,SPOT peptide array binding signal intensity,[73],1990
same,SPOT peptide array binding signal intensity,[74],≤ 0
B2,SPOT peptide array binding signal intensity,[61],0.5
same,SPOT peptide array binding signal intensity,[62],5
same,SPOT peptide array binding signal intensity,[63],2630
same,SPOT peptide array binding signal intensity,[64],3020
same,SPOT peptide array binding signal intensity,[65],1440
same,SPOT peptide array binding signal intensity,[66],356
same,SPOT peptide array binding signal intensity,[67],0.5
same,SPOT peptide array binding signal intensity,[68],574
same,SPOT peptide array binding signal intensity,[69],15.2
same,SPOT peptide array binding signal intensity,[70],506
same,SPOT peptide array binding signal intensity,[71],8.5
same,SPOT peptide array binding signal intensity,[72],72.5
same,SPOT peptide array binding signal intensity,[73],1620
same,SPOT peptide array binding signal intensity,[74],15
